Laboratory results: the OligoGym collection

Each sequence was assayed against RBM28 (assay: pooled miR-30 sensor sort-seq; sequence = guide strand). Conditions: shRNA.
Further: reference of the scale not given here.

Sequence | sensor-assay potency score (higher = more potent)
TTGGTCTGGAACCCGGTCCATG | -1.16
TTGAAAAAGTGACATAGCCAAA | -1.59
TTTTCCTAGATACCTGCTCGGA | -0.748

These sequences were tested against RBM38 in the same assay as above. Conditions: shRNA.

Sequence | sensor-assay potency score (higher = more potent)
TTCGGGTCTTTGCAAGCCCTCT | -1.39
TTGGTGAACGTGGTGTCCTTCT | -0.339
TACTGGTCATAGGTGGCCGGTG | -1.24
TAGCTGTAGCCCACGAAGCTGG | -1.08
TGGTACTGCACGAAAGTGGTGC | -0.732
TTAACTTCTTGCTTTCAGGTTT | 0.295
TAAACAGTCCATTAACTTCTTG | -0.519
AAACAGTCCATTAACTTCTTGC | 0.128
TATGGGTACTGGTCATAGGTGG | -0.624
TCGAAGTACTTCCTGAGCGAGG | -1.24
AAGATCTTGGTGAACGTGGTGT | 0.0778
ACGAAGATCTTGGTGAACGTGG | -1.06

These sequences were tested against RBM45 in the same assay as above. Conditions: shRNA.

Sequence | sensor-assay potency score (higher = more potent)
TAAAATACTGAACCACTCCATG | -0.914
TAAATTGTTGCTGACTTGGGTT | 0.143
TTCATCTTCAACATCTCGGTGA | 0.811
TTTGAGGCAACTGTGATCCAGA | -0.334
TTGAATAAGGATCTCGTTGAAC | -0.518
TTTATTTTTAGGTTCAGCCAAG | -0.905
TTCTTCATCTTCAACATCTCGG | 0.279
TGGAAGTACAACATCTGTCTGG | -0.0344
TACTATAATAATCTTGTTCAGA | -0.469
TATATCTTCTAATACGTCTAAA | -0.714
TATTACTATAATAATCTTGTTC | -0.451

Each sequence was assayed against RBMX in the same assay as above. Conditions: shRNA.

Sequence | sensor-assay potency score (higher = more potent)
TACCACTTTCAAATGATGGTTT | -0.141
ATATCCACCGTCATCCATGTGT | -0.304
TTTCTTGTCTGCCAACCCGATC | -1.65
TCTATCGCTATATCCTCTTGAT | -0.479
TATCCGTCACGTGAGCTGCTGT | -0.783
TATCTCTTCCACGTGATACAGG | -1.23
TATCGCTATATCCTCTTGATGG | -1
TCGACTTCCACCATATCCGTCA | -0.253
TACAGGAGCTCTTCCTCCCATT | -1.19
TCTCTATCGCTATATCCTCTTG | -1.36
TCCACTGCTACTGCGAACTGGT | -0.729
TAGTATCACGAGAACTTGGGTA | -0.18
